From PubChem BioAssay come the findings set out here.

Activity calls are given as the source filed them.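 How the source made its calls, unless noted: active means inhibition above 20% together with a positive visual image hit; inconclusive means visual image hit but inhibition not above 20%; inactive means no visual image hit.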

Test [1] in a line: inhibitors of TNFa-induced NFkB p65 translocation, primary screen, imaging, HUVEC, MLSMR starter and 10KST1 sets (AID 438).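 Further: compound added about 3h40 before a 20 min TNFalpha stimulation.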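 On inhibition: signal is the nuclear over cytoplasmic p65 intensity ratio per well.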 The conditions noted are these: HUVEC TNFa-induced p65 nuclear translocation; cell count: measured here: nuclei count (cytotoxicity indicator), at 2.08 µM; inhibition: at 2 µM, stronger effect = higher value, 0% TNFa-plus-vehicle, 100% no-TNFa wells.
The nature of test [2]: inhibitors of mutant huntingtin aggregation, primary screen, imaging, exon1htt(103Q)mCFP cells, high-content imaging (AID 483;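 active means visual image review flags a hit and inhibition of aggregation exceeds 20%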;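 further: compound exposure lasted 3 days before fixation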;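 on nuclei count: percent of the per-plate median nuclei count of sample wells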). The conditions noted are these: exon1htt(103Q)mCFP cell line, aggregate imaging, at 2 µM; inhibition of aggregation: stronger effect = higher value; nuclei count: measured here: cell count, toxicity.
The nature of test [3]: inhibitors of E-selectin induction by TNFa, primary screen, imaging, HUVEC, immunofluorescence, MLSMR starter and 10KST1 sets (AID 487;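 active means visually confirmed hit in the image check and inhibition above 20%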;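 on inhibition: signal is fraction of cell area covered by stained E-selectin grains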;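 on nuclei count: 100% = median nuclei count of all wells on the same plate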). The conditions noted are these: HUVEC TNFalpha-induced E-selectin immunofluorescence imaging, at 2 µM; inhibition: stronger effect = higher value; nuclei count: measured here: cell number, toxicity.
The target in test [4] is Voltage-gated potassium channel subunit beta-2 (Rattus norvegicus) (UniProt P62483). Nature of the test: KvBeta enzyme negative modulators, primary screen, biochemical, NADPH fluorescence (AID 622;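 active means fluorescence slope higher than the sample average by over 3 SD, cut at about -0.22 in these data, passing the limit was not always enough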;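 further: slope of raw intensity against log time taken from 70 to 1610 s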). As to conditions: recombinant KvBeta, 4-cyanobenzaldehyde reduction, at 10 µM, stronger effect = higher value.
Test [5] shares this target. Nature of the test: KvBeta positive modulators, primary screen, biochemical, NADPH fluorescence (AID 623;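 active means NADPH fluorescence slope more negative than the mean of all samples by about 3 SD, 99.7% confidence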;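 further: fluorescence intensity change per second fitted from 20 to 320 s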). As to conditions: Recombinant KvBeta, NADPH fluorescence decrease slope, 10 min; at 10 µM; stronger effect = lower value.
Test [6] deals with Alpha-2C adrenergic receptor (Homo sapiens) (UniProt P18825). In words: modulators of alpha2C/GIRK thallium flux, primary screen, cell-based, HEK293 alpha2C/GIRK1/2 (AID 624;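 active means fluorescence slope after compound addition differing from the mean of all screened samples at 99.7% confidence, in either direction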;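 further: slope of fluorescence ratio to pre-addition baseline per second over 15 to 24 s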). As to conditions: thallium flux BTC fluorescence, at 10 µM, actives lie on both sides.
Test [7] is described as follows: inhibitors of Sendai virus-induced IRF3 signaling, primary screen, TLR/RLR signaling modifier project, cell-based, Sendai virus stimulus, luciferase, 10K MLSCN set (AID 602276;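 active means inhibition at or above 50% at 10 µM; inactive means inhibition below 50%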;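 further: firefly luciferase from ISG56 promoter only with Renilla not read in this screen; 0% = Sendai virus plus DMSO and 100% = medium plus DMSO without virus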). As to conditions: HEK293 RL24 IRF3 luciferase reporter, at 10 µM, stronger effect = higher value.
Test [8] is described as follows: inhibitors of poly I:C-induced TLR3 signaling, primary screen, cell-based, poly I:C stimulus, luciferase, 10K MLSCN set (AID 602277;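 active means inhibition of the reporter signal at or above 50%; inactive means inhibition below 50%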). As to conditions: HEK293-TLR3 RL24 IRF3 luciferase reporter, at 10 µM, stronger effect = higher value. In general terms: In a reporter assay the amount or activity of a reporter protein is the signal.

Chain of Voltage-gated potassium channel subunit beta-2 (Rattus norvegicus) (P62483 whole entry, looked up): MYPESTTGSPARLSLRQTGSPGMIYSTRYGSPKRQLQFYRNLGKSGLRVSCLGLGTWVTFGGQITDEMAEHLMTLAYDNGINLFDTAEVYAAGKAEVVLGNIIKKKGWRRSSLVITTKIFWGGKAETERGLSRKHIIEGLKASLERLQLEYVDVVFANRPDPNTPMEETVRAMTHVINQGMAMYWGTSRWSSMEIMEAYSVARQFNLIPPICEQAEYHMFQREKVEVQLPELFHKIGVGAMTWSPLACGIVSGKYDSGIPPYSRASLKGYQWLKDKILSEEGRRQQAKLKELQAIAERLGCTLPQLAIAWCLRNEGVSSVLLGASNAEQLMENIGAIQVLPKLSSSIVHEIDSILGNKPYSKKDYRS
Chain of Alpha-2C adrenergic receptor (Homo sapiens) (P18825 whole entry, looked up): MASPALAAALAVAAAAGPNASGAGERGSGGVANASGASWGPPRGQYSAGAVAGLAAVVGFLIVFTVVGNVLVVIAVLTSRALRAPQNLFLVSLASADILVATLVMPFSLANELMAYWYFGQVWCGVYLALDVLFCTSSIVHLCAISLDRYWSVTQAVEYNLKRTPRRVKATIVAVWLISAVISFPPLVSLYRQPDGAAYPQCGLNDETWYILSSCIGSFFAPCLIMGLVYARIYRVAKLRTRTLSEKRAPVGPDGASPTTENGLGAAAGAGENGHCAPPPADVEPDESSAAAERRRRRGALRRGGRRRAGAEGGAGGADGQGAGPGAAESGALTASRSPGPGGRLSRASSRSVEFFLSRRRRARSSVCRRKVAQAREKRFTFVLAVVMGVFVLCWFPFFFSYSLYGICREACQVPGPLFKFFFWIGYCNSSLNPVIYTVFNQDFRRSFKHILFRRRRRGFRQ

As to `Cc1ccc(NC(=O)c2cc(S(=O)(=O)N3CCC4(CC3)OCCO4)ccc2F)cc1`, the cell count in test [1] turned out to be 369. Besides, the inhibition in test [1] is -3.3% (inactive); in test [3], -43.7% (inactive); in test [7] it was -8.15% (inactive); in test [8] it was -22.3% (inactive). Besides, the inhibition of aggregation in test [2] was 12.5% (inactive). Further, the figures for the nuclei count in test [2] and in test [3] were 102% and 108%, respectively. In addition, in test [4], the fluorescence slope is -0.441 (inactive). Also, the NADPH fluorescence slope in test [5] was 3.1e-05 (inactive). In test [6], the slope was 0.0033 (inactive).
For the compound `CCCCC(O)(C(NC=O)C(=O)OC)C(F)(F)F` (centres undefined), the cell count in test [1] came to 703. The inhibition in test [1] was -10.7% (inactive); in test [3] it was -10.7% (inactive); in test [7], 22% (inactive); in test [8], 16% (inactive). Also, the inhibition of aggregation in test [2] is 12.7% (inactive). The nuclei count was found to be 67.6% in test [2] and 113% in test [3]. For the same compound, the fluorescence slope in test [4] is -0.489 (inactive). For the same compound, the NADPH fluorescence slope in test [5] was 9.5e-07 (inactive). In addition, the slope in test [6] was 0.00464 (inactive).
Consider `Cc1nc2ncnn2c(N2CCC(C(=O)NC3CCCC3)CC2)c1Cc1ccccc1`, for which the cell count in test [1] came to 400. For the same compound, the inhibition in test [1] is 2.7% (inactive); in test [3], -87.8% (inactive); in test [7], 5.2% (inactive); in test [8] it was 25.7% (inactive). Moreover, in test [2], the inhibition of aggregation was -20.2% (inactive). The nuclei count amounted to 116% in test [2] and 117% in test [3]. Moreover, the fluorescence slope in test [4] was -0.463 (inactive). The NADPH fluorescence slope in test [5] was -0.000271 (inactive). Moreover, in test [6], the slope is 0.00426 (inactive).
In the case of `CCN(CC(=O)NC1CCS(=O)(=O)C1)C(=O)C(c1ccccc1)c1ccccc1` (centres undefined), the cell count in test [1] worked out at 887. In addition, the inhibition in test [1] is 3.8% (inactive); in test [3], -74.7% (inactive); in test [7], 6.14% (inactive); in test [8], 5.12% (inactive). Also, the inhibition of aggregation in test [2] is -12.1% (inactive). Further, the nuclei count in test [2] worked out at 105%; in test [3] it was 130%. Also, in test [4], the fluorescence slope is -0.261 (inactive). For the same compound, the NADPH fluorescence slope in test [5] is -5e-05 (inactive). For the same compound, the slope in test [6] is 0.00562 (inactive).
In the case of `COCCn1c(C)cc(C(=O)CSc2nc3ccccc3c(=O)[nH]2)c1C`, the cell count in test [1] came to 287. The inhibition was -9.5% (inactive) in test [1], -22.3% (inactive) in test [3], -28% (inactive) in test [7] and -89.1% (inactive) in test [8]. Moreover, the inhibition of aggregation in test [2] is -2.6% (inactive). For the same compound, the nuclei count in test [2] is 95.3%; in test [3], 114%. In addition, the fluorescence slope in test [4] was -0.595 (inactive). Also, in test [5], the NADPH fluorescence slope was -3.8e-05 (inactive). Besides, in test [6], the slope was 0.00437 (inactive).
In the case of `O=C(CSc1nnc2ncccn12)N1CCCCCC1`, the cell count in test [1] amounted to 673. For the same compound, the inhibition in test [1] was 26.6% (active); in test [3] it was -9.5% (inactive); in test [7], 4.98% (inactive); in test [8], 99.3% (active). For the same compound, in test [2], the inhibition of aggregation is 8.3% (inactive). Further, the nuclei count stood at 106% in test [2] and 82.7% in test [3]. Moreover, the fluorescence slope in test [4] is -0.475 (inactive). Moreover, the NADPH fluorescence slope in test [5] was -0.000211 (inactive). For the same compound, the slope in test [6] is 0.00529 (inactive).
For `COC(=O)c1ccc(C2CC(=O)Nc3cc(OC)c(OC)c(OC)c32)cc1` (centres undefined), the cell count in test [1] was 416. Further, the inhibition in test [1] was 3.3% (inactive); in test [3] it was -82.3% (inactive); in test [7], 11.7% (inactive); in test [8], 25.2% (inactive). The inhibition of aggregation in test [2] was 11.2% (inactive). Besides, the nuclei count in test [2] was 90.4%; in test [3], 157%. In addition, the fluorescence slope in test [4] is -0.424 (inactive). In addition, in test [5], the NADPH fluorescence slope is -3.3e-05 (inactive). For the same compound, the slope in test [6] is 0.00514 (inactive).
On to `Cc1cc(N2CCN(c3ccccn3)CC2)n2nc(C)nc2n1`, for which, in test [1], the cell count worked out at 435. Also, the inhibition in test [1] was 3.5% (inactive); in test [3] it was -4.2% (inactive); in test [7] it was 12.8% (inactive); in test [8] it was -7.58% (inactive). The inhibition of aggregation in test [2] is -16.4% (inactive). For the same compound, the nuclei count was 105% in test [2] and 111% in test [3]. Besides, the fluorescence slope in test [4] is -0.376 (inactive). Moreover, the NADPH fluorescence slope in test [5] is -3.3e-05 (inactive). The slope in test [6] is 0.00609 (inactive).
Turning to `COCc1[nH]nc2c1C(c1cc(OC)c(O)c(OC)c1)C(C#N)=C(N)O2` (centres undefined), the cell count in test [1] worked out at 397. For the same compound, the inhibition in test [1] was -1.6% (inactive); in test [3] it was -26.1% (inactive); in test [7], 17.4% (inactive); in test [8] it was 21.1% (inactive). In test [2], the inhibition of aggregation was -17% (inactive). The figures for the nuclei count in test [2] and in test [3] were 115% and 117%, respectively. For the same compound, the fluorescence slope in test [4] was -0.502 (inactive). Besides, the NADPH fluorescence slope in test [5] was -4.1e-05 (inactive). Besides, the slope in test [6] is 0.0049 (inactive).
`CCOC(=O)CN1CC23C=CC(O2)C(C(=O)Nc2ccc(OC)cc2OC)C3C1=O` (centres undefined): in test [1], the cell count came to 563. Further, the inhibition is 8% (inactive) in test [1], -54% (inactive) in test [3], 8.81% (inactive) in test [7] and 32% (inactive) in test [8]. The inhibition of aggregation in test [2] was 8.7% (inactive). For the same compound, the nuclei count in test [2] came out at 81.1%; in test [3] it was 116%. The fluorescence slope in test [4] is -0.574 (inactive). Also, the NADPH fluorescence slope in test [5] was -1.5e-05 (inactive). For the same compound, the slope in test [6] is 0.00618 (inactive).
On to `CCN(CC)c1ccc(NC(=O)CN2C(=O)CC(C)(C)S(=O)(=O)c3ccccc32)c(C)c1`, for which the cell count in test [1] worked out at 879. Also, the inhibition is 5.8% (inactive) in test [1], -63.3% (inactive) in test [3], 10.9% (inactive) in test [7] and -2.32% (inactive) in test [8]. For the same compound, the inhibition of aggregation in test [2] is 30.2% (inactive). The nuclei count in test [2] worked out at 60.8%; in test [3] it was 125%. Moreover, in test [4], the fluorescence slope is -0.465 (inactive). In addition, the NADPH fluorescence slope in test [5] is -2.5e-05 (inactive). Besides, the slope in test [6] is 0.00659 (inactive).
Take `CCCSc1nc(N)c(C#N)c(-c2ccc(C)cc2)c1C#N`: in test [1], the cell count turned out to be 683. Besides, the inhibition in test [1] is 10.1% (inactive); in test [3], -31.9% (inactive); in test [7], 3.6% (inactive); in test [8], 9.67% (inactive). In test [2], the inhibition of aggregation was -10.3% (inactive). For the same compound, the nuclei count in test [2] came out at 104%; in test [3], 141%. Besides, the fluorescence slope in test [4] is -0.382 (inactive). In addition, in test [5], the NADPH fluorescence slope was -6.2e-05 (inactive). Moreover, the slope in test [6] was 0.00536 (inactive).
Turning to `CCOC(=O)c1ccc(S(=O)(=O)Nc2cc(C(C)(C)C)no2)cc1`, the cell count in test [1] was 551. Further, the inhibition was -10.3% (inactive) in test [1], -194% (inactive) in test [3], -7.27% (inactive) in test [7] and -2.9% (inactive) in test [8]. Also, the inhibition of aggregation in test [2] is 5.8% (inactive). Besides, the nuclei count in test [2] was 108%; in test [3], 152%. In test [4], the fluorescence slope was -0.612 (inactive). In test [5], the NADPH fluorescence slope was 5.6e-06 (inactive). Further, the slope in test [6] was 0.00811 (inactive).
For `O=c1[nH]c(N2CCCCC2)nc2c1CCCC2`, the cell count in test [1] turned out to be 581. Moreover, the inhibition in test [1] was 0.9% (inactive); in test [3], 9.4% (inactive); in test [7], 17% (inactive); in test [8], 12.8% (inactive). Further, the inhibition of aggregation in test [2] was 5.9% (inactive). The nuclei count in test [2] stood at 107%; in test [3] it was 102%. Moreover, the fluorescence slope in test [4] was -0.265 (inactive). Also, the NADPH fluorescence slope in test [5] was -2.4e-05 (inactive). Also, the slope in test [6] was 0.00576 (inactive).

In general, inhibition refers to the drop in the measured response relative to a control, in per cent.
